Molecules are shown by their SMILES. Calls of active or inactive are those of the source.

The text below walks through data of PubChem BioAssay.

This assay can be described thus: yeast growth modulation, basal conditions, primary screen, YJM789 clinical isolate, OD600, 24 h (AID 1089).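 Note: growth of clinical yeast isolate S. cerevisiae YJM 789 seeded 1000 cells per well; test concentration not given here.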 Particulars: S. cerevisiae YJM789 growth, higher = more signal, called active from +8 up or from −8 down.
`COc1ccc(C(O)C2C=CC3C(=O)N(c4ccccc4)C(=O)C3N2Nc2ccc(C#N)cc2)c2ccccc12` (configuration not stated): the z-score is -1.89 (inactive).
As to `COCCOC(=O)N1C(=O)[C@@]2(c3ccccc31)[C@H](C(=O)N1CCN(c3ncccn3)CC1)[C@H]1C(=O)O[C@H](c3ccccc3)[C@H](c3ccccc3)N1[C@@H]2c1ccc(OCCO)cc1`, the z-score was 2.53 (inactive).
The figure for `CC=CC(O)C1C=CC2C(=O)N(c3ccccc3)C(=O)C2N1Nc1ccccc1` (configuration not stated) is 0.0831 (inactive).
The figure for `Cc1ccc(S[C@]2(C(=O)NCC(F)(F)F)CC(=O)N(Cc3ccccc3)[C@@H]2c2ccc(CO)cc2)cc1` is 0.249 (inactive).
The same measure for `[N-]=[N+]=Nc1ccccc1C[C@@]1(C(=O)O)N=C(c2ccc(OCCCO)cc2)O[C@@H]1c1ccccc1`: -0.0525 (inactive).
For the molecule `COCCCNC(=O)[C@]1(Cc2ccccc2CN=[N+]=[N-])N=C(c2ccc(OCCCO)cc2)O[C@@H]1c1ccccc1`, the z-score was -0.212 (inactive).
The same measure for `CC(C)OC(=O)CC(=O)CC(O)c1cccc(C#N)c1` (configuration not stated): -2.17 (inactive); for `CCCC=C(CCC)[C@@H](NP(=O)(c1ccccc1)c1ccccc1)c1ccc(C(F)(F)F)cc1`: -0.276 (inactive).
The figure for `CCCN1C(=O)[C@]2(Cc3ccccc3)N=C(c3ccc(OCCCO)cc3)O[C@@H]2c2ccccc21` is -0.128 (inactive).
The figure for `C[C@]12C(=O)N(CCCCCCO)[C@@H]3C(=O)N(c4ccc(Cl)cc4)CC=CC31O[C@@H]1/C=C\CCCOC(=O)C12` (some centres not stated) is -2.23 (inactive).
Regarding `COCCOC(=O)N1C(=O)[C@@]2(c3ccccc31)[C@H](c1ccc(OCCO)cc1)N1[C@H](c3ccccc3)[C@H](c3ccccc3)OC(=O)[C@H]1[C@@H]2C(=O)Nc1nc2ccccc2s1`, the z-score was 0.405 (inactive).
The figure for `C=CCN1Cc2ccccc2C[C@@]2(N=C(c3ccc(OCCCO)cc3)O[C@H]2c2ccccc2)C1=O` is -4.69 (inactive); for `CN(C)CCCCNC(=O)[C@H]1C[C@H]2C(=O)N3CCC[C@H]3C(=O)N2[C@H]1c1ccc(O)cc1` it is -0.859 (inactive); for `COC1(C)CN(Cc2ccccc2Br)[C@H](/C=C/c2ccccc2)[C@H](Cc2ccccc2)O1` (some centres not stated) it is -0.0969 (inactive).
The figure for `COc1cc(OC)c(C(O)C2C=CC3C(=O)N(c4ccccc4)C(=O)C3N2Nc2ccc(C#N)cc2)cc1Br` (configuration not stated) is -0.459 (inactive); for `O=C(O)[C@]1(Cc2ccccc2)N=C(c2ccc(OCCCO)cc2)O[C@@H]1c1ccccc1` it is 0.624 (inactive).
`O=C1c2ccccc2[C@@]2(Cc3ccccc3N(C3CC3)C2=O)[C@H](c2ccc(CO)cc2)N1C1CCCCC1`: the z-score was -0.451 (inactive).
The same measure for `COCCOC(=O)N1C(=O)[C@@]2(c3cc(C#CCC(C(=O)OC)C(=O)OC)ccc31)[C@H](c1ccc(OCCO)cc1)N1[C@H](c3ccccc3)[C@H](c3ccccc3)OC(=O)[C@H]1[C@@H]2C(=O)N1CCN(c2ncccn2)CC1`: 1.07 (inactive); for `O=C1O[C@@H](c2ccccc2)[C@@H](c2ccccc2)N2[C@@H](c3ccccc3OCCO)[C@]3(C(=O)Nc4ccc(C#CCCO)cc43)[C@@H](C(=O)N3CCN(c4ncccn4)CC3)[C@H]12`: 1.75 (inactive).
Regarding `COc1cc(CO)cc(I)c1O[C@H]1C=C(C(=O)NCCO)C[C@@H](N(CC2CCCCC2)C(=O)c2ccc(C(F)(F)F)cc2)[C@@H]1O`, the z-score is 0.0635 (inactive).
Take `Cc1c(NC(=O)/C(C#N)=C/C=C/c2ccccc2[N+](=O)[O-])c(=O)n(-c2ccccc2)n1C`: the z-score is 0.218 (inactive).
The same measure for `CCC[C@@H]1C[C@@]1(CCC)[C@@H](NP(=O)(c1ccccc1)c1ccccc1)c1ccc(Cl)cc1`: 1.2 (inactive); for `C=CCN1C(=O)[C@]2(CC=C)N=C(c3ccc(OCCCO)cc3)O[C@@H]2c2ccccc21`: -1.76 (inactive).
The same measure for `O=C1c2ccccc2[C@](Cc2ccccc2I)(C(=O)NCCN2CCOCC2)[C@H](c2ccc(CO)cc2)N1Cc1ccccc1`: 0.189 (inactive); for `COC(=O)[C@@]1(Cc2ccc(F)cc2)[C@H]2c3cc(C(=O)N4CCCC4)n(CCc4c[nH]c5ccc(OC)cc45)c3C[C@H]2CN1C(=O)c1ccccc1`: -0.0567 (inactive); for `O=C1c2ccccc2[C@](Cc2ccccc2I)(C(=O)NCc2ccccc2)[C@H](c2ccc(CO)cc2)N1C1CCCCC1`: -0.0116 (inactive).
The figure for `COCC(=C=CC[C@H](O)c1cccc(OCCO)c1)C[C@H](O)c1ccccn1` is 0.941 (inactive).
